High-throughput results (PubChem BioAssay)
FXN GAA850 act – increases GAA850 frataxin promoter reporter activity. HEK293 lucGAA850 FXN promoter luciferase reporter, 24 h; percent of 10 µM SAHA response. activation, % at 6 µM. 360,000 tested, 0.56% active. AID 540364;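 active = activation above the average of all compounds screened plus 3 SD, cutoff fixed separately per campaign, cut at about 7.5% in these data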;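 also: 0% = DMSO wells and 100% = 10 µM SAHA wells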
NR0B1 inh – inhibitors of human orphan nuclear receptor DAX1 (NR0B1). inhibition, % at 6.75 µM. 340,000 tested, 0.99% active. P51843. HEK293 Gal4-DAX1 luciferase reporter, luminescence;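 active = inhibition above the mean over all tested compounds plus 3 SD, cut at about 4.2% in these data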;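 also: 0% = DAX1-transfected cells with DMSO and 100% = empty-vector control cells with DMSO; inhibition shows as a rise in luminescence from relieved DAX1 repression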
AHR activator – activators of human aryl hydrocarbon receptor. P35869. AHR-responsive luciferase reporter cells, luminescence. activation, % at 5 µM. 320,000 tested, 2.5% active. AID 2796; in the data active = activation above about 47%;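 also: 0% = vehicle wells and 100% = reference agonist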
Target sequence (P35869 whole entry, looked up): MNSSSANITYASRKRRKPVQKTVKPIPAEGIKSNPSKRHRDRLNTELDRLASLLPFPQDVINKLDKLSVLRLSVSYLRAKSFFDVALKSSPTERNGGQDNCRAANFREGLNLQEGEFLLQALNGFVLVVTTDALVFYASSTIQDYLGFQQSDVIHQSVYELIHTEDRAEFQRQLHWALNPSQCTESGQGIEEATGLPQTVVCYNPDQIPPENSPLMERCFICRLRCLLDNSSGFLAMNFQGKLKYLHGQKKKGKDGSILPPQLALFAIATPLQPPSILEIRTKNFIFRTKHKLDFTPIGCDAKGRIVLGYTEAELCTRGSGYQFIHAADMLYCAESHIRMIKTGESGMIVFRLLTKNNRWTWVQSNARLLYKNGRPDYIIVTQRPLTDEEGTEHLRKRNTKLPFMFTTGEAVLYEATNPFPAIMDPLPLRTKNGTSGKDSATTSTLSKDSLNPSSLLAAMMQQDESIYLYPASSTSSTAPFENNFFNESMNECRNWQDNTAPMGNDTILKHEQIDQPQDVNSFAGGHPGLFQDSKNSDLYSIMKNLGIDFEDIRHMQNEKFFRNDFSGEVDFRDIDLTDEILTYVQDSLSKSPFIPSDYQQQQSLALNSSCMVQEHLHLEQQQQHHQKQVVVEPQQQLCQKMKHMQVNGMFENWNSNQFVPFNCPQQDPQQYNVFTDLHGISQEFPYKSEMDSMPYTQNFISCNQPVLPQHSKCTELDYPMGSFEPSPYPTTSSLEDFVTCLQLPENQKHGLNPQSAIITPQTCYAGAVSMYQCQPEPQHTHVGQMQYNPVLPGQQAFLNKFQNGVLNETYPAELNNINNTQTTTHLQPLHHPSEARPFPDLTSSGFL
HSF1 inhib – HSF1 inhibition | NIH3T3-HGL HSE-luciferase, MG132-induced, luminescence 8 h; hits give low values | activity change, negative = inhibition, % at 7.5 µM (by protocol) | 300,000 tested, 0.77% active | AID 2098;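 active = more than half of replicate wells show activity change below -50%, luminescence cut by over half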;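 also: luciferase reports HSF-1 transcriptional activity via heat shock element; 0% = median of DMSO wells and -100% = zero luminescence signal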
HSF-1 act – increases HSF-1 driven luciferase reporter signal. NIH3T3-HGL HSF-1 luciferase reporter, MG132, 8 h; 100% = twice DMSO control signal. activation, % at 9 µM. 300,000 tested, 1.7% active;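 active = mean replicate activation of at least 50% with a set share of replicates each reaching 50%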;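 also: 0% = median of the neutral control wells and 100% = twice that signal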
Numbers without * were called inactive. Shown are actives, neighbours in structure and some others; about 5.4% of the full set was active somewhere.

For CN(c1cccc(NC(=O)Nc2cccc(Cl)c2)c1)S(C)(=O)=O the results were FXN GAA850 act -2, NR0B1 inh -2, AHR activator 77*, HSF1 inhib 36 and HSF-1 act 66*.
`Cn1c2ccccc2c(=O)c2cc(C#Cc3cccc(N)c3)ccc21` gave FXN GAA850 act 0, NR0B1 inh 1 and AHR activator 0.
COc1cc(C(=O)N(C(C)C)C2CCCCC2)cc(OC)c1OC was read as FXN GAA850 act 1 and NR0B1 inh -1.
Screening CCOC(=O)Cc1c(C)nc2c(-c3ccccc3)cnn2c1C returned FXN GAA850 act 5, NR0B1 inh 1, AHR activator 54*, HSF1 inhib 25 and HSF-1 act 35.
`Cc1ccc(-n2nc3ccc(NC(=O)c4ccco4)cc3n2)cc1` gave FXN GAA850 act 2, NR0B1 inh 1, AHR activator 20, HSF1 inhib 12 and HSF-1 act 20.
Cc1ccc(C2CCN(C(=S)NC(C)(C)C)C2)cc1 (stereo not given) was read as FXN GAA850 act 4, NR0B1 inh 5.6*, AHR activator 5, HSF1 inhib -66* and HSF-1 act -75.
`N#C/C(=C(/O)COc1ccccc1)c1nc2ccccc2s1` gave FXN GAA850 act 0, NR0B1 inh 4, AHR activator 4, HSF1 inhib 8 and HSF-1 act 1.
For COc1ccccc1N1CCN(CCC(=O)Nc2ccc(F)cc2)CC1 the results were FXN GAA850 act 4, NR0B1 inh -1, AHR activator -1, HSF1 inhib -2 and HSF-1 act 0.
CCC(c1nnnn1Cc1ccc(F)cc1)N(CCCO)Cc1cc2cc3c(cc2[nH]c1=O)OCO3 (stereo not given) was read as FXN GAA850 act -2, NR0B1 inh 0, AHR activator 73*, HSF1 inhib -39 and HSF-1 act -50.
`Cc1nc(C)c(-c2csc(Nc3ccc(F)cc3)n2)s1` gave FXN GAA850 act 6, NR0B1 inh -2, AHR activator 35, HSF1 inhib 40 and HSF-1 act 65*.
Screening O=C(CSc1ccc(Cl)cc1)NNC(=O)c1ccncc1 returned FXN GAA850 act -2 and NR0B1 inh 1.
`NC(=O)CSCc1cccc(Br)c1` gave FXN GAA850 act 2, NR0B1 inh 1, AHR activator 2, HSF1 inhib -1 and HSF-1 act -3.
CCOn1c(=O)c(-c2cccs2)[n+]([O-])c2ccccc21 was read as FXN GAA850 act 2, NR0B1 inh 5.2*, AHR activator 9, HSF1 inhib 2 and HSF-1 act 15.
`O=C(c1cccn2c(=O)c3cc4ccccc4cc3nc12)N1CCN(c2ccccc2)CC1` gave AHR activator 71*, HSF1 inhib 1 and HSF-1 act 20.
For COc1ccc(C(=O)NCCc2nnc3ccc(SCC(=O)Nc4ccccc4)nn23)cc1 the results were FXN GAA850 act 1, NR0B1 inh -1, AHR activator 1, HSF1 inhib -6 and HSF-1 act 2.
Screening O=C(CSc1nc2ccccc2[nH]1)NCc1ccccc1 returned FXN GAA850 act 2, NR0B1 inh 2, AHR activator 8, HSF1 inhib 9 and HSF-1 act 10.
For Cc1ccccc1Cn1c(=O)c2c(nc3n2CCN3Cc2ccco2)n(C)c1=O the results were FXN GAA850 act 2 and NR0B1 inh 1.
`Cc1ccc(NC2CC(=O)N(Cc3ccccc3)C2=O)cc1` (stereo not given) gave FXN GAA850 act -2, NR0B1 inh -1, AHR activator 5, HSF1 inhib 24 and HSF-1 act 56*.
Screening CC(=NNc1ccc([N+](=O)[O-])cn1)c1ccccc1 returned FXN GAA850 act 2 and NR0B1 inh 1.
O=c1oc2ccccc2c(Nc2ccc(F)cc2)c1[N+](=O)[O-] was read as FXN GAA850 act 1, NR0B1 inh 0, AHR activator 4, HSF1 inhib -1 and HSF-1 act 5.
`Cc1ccc(S(=O)(=O)NCC(=O)N(CC(=O)NCC2CCCO2)Cc2ccco2)cc1` (stereo not given) gave FXN GAA850 act 0, NR0B1 inh -1, AHR activator 1, HSF1 inhib 2 and HSF-1 act -10.
